CHO-K1 Ca PAM = nonselective calcium activators in parental CHO-K1 cells, primary screen, counter-screen for M1 PAM project, cell-based, Fluo-8 calcium fluorescence, full deck, 1536-well; activation, % at 3 µM; AID 602247, 2012; ATP EC20; 0% at ATP EC20, 100% at ATP max; 360,000 tested, 0.02% active;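 active means activation above the run cutoff, the mean activation of all test compounds plus 3 SD, cut at about 40% in these data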;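 further: peak over basal fluorescence ratio in a 140 s read after ATP addition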
M1 antag = human M1 muscarinic receptor antagonists, primary screen, CHO-K1 cells, Fluo-8 calcium fluorescence, 1536-well; CHO-K1 hM1, ACh EC80 antagonist; inhibition, % at 3 µM; 360,000 tested, 1.3% active;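 active means percent inhibition above its own plate's cutoff, namely the mean of that plate's compound wells plus 3 SD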;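 further: peak over basal fluorescence ratio during 140 s after agonist addition; 0% = ACh EC80 plus DMSO and 100% = DMSO alone without agonist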
Target sequence (P11229 whole entry, looked up): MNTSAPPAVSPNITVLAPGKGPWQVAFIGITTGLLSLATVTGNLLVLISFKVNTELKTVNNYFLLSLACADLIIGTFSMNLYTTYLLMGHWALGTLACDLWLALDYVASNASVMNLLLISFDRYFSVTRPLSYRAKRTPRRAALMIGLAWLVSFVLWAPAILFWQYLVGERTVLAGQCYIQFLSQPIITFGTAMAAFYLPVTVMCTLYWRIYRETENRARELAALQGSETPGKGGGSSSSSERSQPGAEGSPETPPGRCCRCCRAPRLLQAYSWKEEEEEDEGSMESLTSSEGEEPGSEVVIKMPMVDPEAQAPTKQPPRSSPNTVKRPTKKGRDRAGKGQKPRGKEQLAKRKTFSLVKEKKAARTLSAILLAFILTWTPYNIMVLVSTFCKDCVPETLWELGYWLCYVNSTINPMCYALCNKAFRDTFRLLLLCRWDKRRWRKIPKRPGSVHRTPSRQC
CHO-K1 Ca antag = M1 antagonist counterscreen hit in parental CHO-K1 cells; ATP-induced calcium, Fluo-8 fluorescence; inhibition, % at 3 µM; 360,000 tested, 0.6% active; AID 602250;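 active means inhibition above a per-plate cutoff, the plate's mean sample inhibition plus 3 SD, cut at about 24% in these data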;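 further: 0% = DMSO plus EC80 ATP and 100% = DMSO alone without ATP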
CHO-K1 Ca ag = counter-screen for M1 agonists: effect in parental CHO-K1 cells | Fluo-8 calcium fluorescence; scaled to maximal ATP response, vehicle zero | activation, % at 3 µM | 360,000 tested, 0.48% active; in the data active means activation above about 15%;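 further: untransfected CHO-K1 host cells lacking M1 receptor as counterscreen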
CHRM1 PAM = human M1 muscarinic receptor positive allosteric modulators, primary screen, CHO-K1 cells, Fluo-8 calcium fluorescence, 1536-well. Muscarinic acetylcholine receptor M1 (Homo sapiens), P11229. CHO-K1 hM1, ACh EC20; 0% = ACh EC20, 100% = maximal ACh. activation, % at 3 µM. 360,000 tested, 0.088% active. AID 588819, 2011; in the data active means activation above about 19%, passing the limit was not always enough
M1 ag = human M1 muscarinic receptor agonists, primary screen, Fluo-8 calcium fluorescence, CHO-K1 cells, HTS. Muscarinic acetylcholine receptor M1 (Homo sapiens), P11229. CHO-K1 hM1, agonist mode; 0% DMSO, 100% acetylcholine EC100. activation, % at 3 µM. 360,000 tested, 0.33% active. AID 588814, 2011;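 active means activation above the run's mean compound activation plus 3 SD, cut at about 16% in these data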;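 further: peak over basal fluorescence ratio within a 140 s kinetic read after compound addition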
* marks the source's active call; other numbers are inactive results; . = no result given. Only some compounds are listed: those with a hit (about 2.3% of all), similar ones and a draw of the others.

SMILES	CHO-K1 Ca PAM	M1 antag	CHO-K1 Ca antag	CHO-K1 Ca ag	CHRM1 PAM	M1 ag
Cc1nn(C(C)C)c(C)c1CN1CCCC(C(=O)c2cccc(OC(C)C)c2)C1 (stereo not given)	-5	37*	11	1	-29	-10
Cn1c(=O)[nH]c(=O)c2c1nc(NCc1ccccc1)n2CCCc1ccccc1	-10	10	26*	-1	-11	0
COC(=O)c1cc(S(=O)(=O)N2CCC(c3cc(OC)ccc3OC)C2)c[nH]1 (stereo not given)	-7	23	10	16*	-11	5
CN1C(=O)Cc2cc(S(=O)(=O)N3CCN(c4cccc(C(F)(F)F)c4)CC3)ccc21	0	-2	-17	1	9	-2
O=C(COC(=O)C1(c2ccccc2)CCCC1)N1CCNC1=O	10	-12	-8	1	3	-6
COc1ccc(NC(=O)COC(=O)c2c3c(nc4ccccc24)CCCC3)cc1	-3	32*	2	4	-9	0
NC(=O)c1ccsc1NC(=O)COC(=O)CCc1ccccc1	-4	23	6	16*	-18	6
S=C(Nc1ccc(Oc2ccccc2)cc1)NC1CCCCC1	-2	-8	7	6	-13	1
O=C1c2ccccc2-c2onc3ccc(NCc4ccco4)c1c23	-10	44*	45*	19*	-13	36*
O=C(NC1CCSc2ccccc21)c1cccc(OC(F)F)c1 (stereo not given)	-8	-10	-23	2	5	-9
CCCCCCCn1ccc(=N)cc1	5	41	-6	0	-20	-5
O=C(C1COc2ccccc2O1)N1CCN(c2ccc([N+](=O)[O-])cc2)CC1 (stereo not given)	-14	10	2	3	-8	-6
CC(=O)CCc1ccc(OCCCCN2CCC(Cc3ccccc3)CC2)cc1	21	60*	-3	7	-24	-6
CC(OC(=O)c1cccc(O)c1)C(=O)N(C)Cc1ccccc1 (stereo not given)	-6	-18	-4	1	11	-5
CC(=O)c1ccc(NC(=O)Nc2ccc(Br)cc2C)cc1	19	31*	-13	4	-10	3
OCC[C@H]1C[C@@H](O)[C@H](O)[C@]2(CCc3ccccc3CO2)O1	10	-2	-14	0	5	18*
COc1cc(C)ccc1OCc1cc(C(=O)NC2CCOCC2)no1	10	-7	-6	0	4	-3
CCOC(=O)c1c(NC(=O)CN(CC)CC)sc2c1CCN(C(=O)OCC)C2	6	-16	-19	0	0	-2
CCCCC[C@H](C)N1C[C@H](COCc2ccccc2)Oc2cc(N3CCC[C@H]3COC)ccc2S1(=O)=O	5	.	-21	1	.	.
CCOC(=O)N1CCC(N2Cc3cccc(C(=O)NCc4ccc(C)cc4)c3C2=O)CC1	-1	-7	5	0	-1	-3
Cc1ccc2c(C)c(C(=O)N(Cc3ccccc3)C3CCS(=O)(=O)C3)oc2c1 (stereo not given)	27	-6	-17	4	15	2
COC(=O)Cc1ccc(OC2(C)CCN(Cc3csc4ccccc34)C2)cc1 (stereo not given)	13	29*	-14	0	-26	-9
CCCOc1ccc(-c2c(C(=O)N/N=C/c3ccc(C)cc3)nnn2-c2nonc2N)cc1	12	-14	-3	1	8	-3
COc1ccc(CCC(=O)OCC(=O)c2c(N)n(CC(C)C)c(=O)n(C)c2=O)cc1	-26	32*	32*	16*	-11	3
Cc1cc(C)c(S(=O)(=O)Nc2nnc(C3CCCCC3)s2)c(C)c1	23	-24	-20	-1	12	-5
SMILES	CHO-K1 Ca PAM	M1 antag	CHO-K1 Ca antag	CHO-K1 Ca ag	CHRM1 PAM	M1 ag
CC1CCCCC12NC(=O)N(CC(=O)OCC(=O)NC(=O)c1ccccc1)C2=O (stereo not given)	13	-7	-9	1	6	-1
CC(C)C[C@H](NC(=O)c1nc[nH]c1C(=O)NCCCCCNC(=O)OC(C)(C)C)C(=O)OC(C)(C)C	-21	61*	-5	-1	-35	-10
Cc1ccccc1OCCC(=O)Nc1cc(S(=O)(=O)N2CCCCC2)ccc1N1CCN(C)CC1	-12	19	8	51*	-13	34*
COc1ccccc1CNc1ncc(-c2ccccc2)n1C	12	23	2	1	-20	-10
COc1cc(/C=C2\C(=O)N(c3cccc(C(=O)O)c3)N=C2C)ccc1OCc1ccccc1	-10	-8	-1	0	3	-3
CCOC(=O)N1CCC(NCCNC(=O)c2cccc(F)c2)CC1	6	64*	-21	0	-33	66*
Nc1nc(Nc2cccc(F)c2)nc(NCCO)c1[N+](=O)[O-]	19	-9	-12	15*	10	-3
CCOC(=O)C1=C[C@@H](C(C)(C)C)N(S(=O)(=O)c2ccc(C)cc2)[C@H]1c1cccc2ccccc12	1	2	9	1	0	-1
COc1ccc(S(=O)(=O)N2CCOCC2)cc1C(=O)Nc1ccc(N2CCCCCC2)cc1	-8	-1	3	1	8	-5
COc1ccc(C2c3ccc4ccccc4c3Oc3ncn(Cc4ccco4)c(=N)c32)cc1OC (stereo not given)	-14	9	26*	0	-12	-8
CCN(CC)C(=O)N1CCN(S(=O)(=O)c2ccccc2)CC1	16	-26	-17	1	28*	-1
N#CC1=C(SCC(=O)c2ccccc2)NC2=C(C(=O)CCC2)C1c1ccco1 (stereo not given)	-6	-4	31*	1	-12	-5
COc1ccc(OC)c(NC(=O)c2cc(OC(C)=O)cc(C(=O)Nc3cc(OC)ccc3OC)c2)c1	-11	-4	30*	2	10	2
CC(=O)c1ccc(Nc2nc(-c3ccccc3)nc3ccccc23)cc1	-1	-9	-5	1	5	-3
CN(C)CCCN(C(=O)c1ccc2ccccc2c1)c1nc2cc3c(cc2s1)OCO3	-4	2	-8	3	-1	-1
C=CCNC(=O)N1CCc2[nH]c3ccc(F)cc3c2C1	14	-11	-6	1	-1	24*
O=C(C[n+]1ccccc1)c1ccc(NC(=O)c2ccccc2)cc1	23	2	-17	0	2	-9
CCOC(=O)C1(CCCc2ccccc2)CCN(C(=O)CCC2=NNC(=O)CC2)CC1	3	6	17	25*	-5	-6

Screening results deposited in PubChem by The Scripps Research Institute Molecular Screening Center.
